Test results published in PubChem BioAssay.
Inconclusive results are not listed. The source made the active and inactive calls.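 The calls were made as follows, unless noted: active = viability at or below 30% in both replicate assays; inconclusive = viability at or below 30% in just one of the two assays; inactive = the rest.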

Tests used:
[1] = reducers of endogenous Her2 protein level, primary screen, SKBR3 breast tumor cells, AlphaScreen, ATP viability (AID 461;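 active = Her2 level under about 52% in both replicate screens, with viability over 70% of control, limit read from the data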;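 as to Her2 level: lower value means less Her2 protein in the cells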;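 as to viability: percent of carrier control wells set as 100% viability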); details: 18-24 h, measured here: SKBR3 viability, ATP luminescence, at 10 µM
[2] = biological target: Receptor tyrosine-protein kinase erbB-2 (Homo sapiens) (UniProt P04626); assay: as above; details: 18-24 h, at 10 µM, stronger effect = lower value
[3] = SK-BR-3 cell growth inhibitors, pilot screen, 24 h, human (AID 572;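 active = viability at or below 10% of carrier control in both of two separate runs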;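 also: compound exposure lasted between 18 and 24 h rather than exactly 24 h; 100% = carrier-treated control wells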); details: SK-BR-3 viability, CellTiter-Glo luminescence, at 10 µM, stronger effect = lower value
[4] = HUVEC growth inhibition – cell-based, human, primary screen (AID 575); details: HUVEC proliferation, CellTiter-Glo luminescence, 72 h; at 10 µM; stronger effect = lower value;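 also: 100% = median of untreated cell wells with 0.1% DMSO on each plate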
[5] = growth inhibitors of H69AR lung tumor, primary screen, human, duplicate replicates (AID 580;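 active = viability at or under a set limit in both replicates, limit being median viability minus 3 SD, cut at about 48% in these data, passing the limit was not always enough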;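 also: 100% = mean luminescence of untreated wells and 0% = no signal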); details: H69AR lung tumor cells viability, ATP luminescence, 72 h; at 10 µM; stronger effect = lower value
[6] = reversal of MRP1-mediated doxorubicin resistance, pilot screen, H69AR cells, doxorubicin co-treatment (AID 601;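 active = viability loss from added drug above about 55%, and viability with drug at most 40%, in both replicates, limit read from the data, passing the limit was not always enough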); details: CellTiter-Glo, 72 h, at 10 µM; for differential viability (reversal): stronger effect = higher value
[7] = 384-well plate pilot, post-Golgi transport modulator project, inhibition of yeast transport mutant growth (AID 636; in the data active = inhibition above about 31%); details: absorbance 615 nm, about 18 h, stronger effect = higher value
[8] = growth suppression of yeast trafficking mutant, preliminary HTS, modulators of trafficking downstream of Golgi apparatus project, 1536-format plate, OD 615 nm (AID 637; in the data active = inhibition above about 30%); details: yeast transport mutant growth, absorbance 615 nm, 18 h; stronger effect = higher value
[9] = OD615 S. cerevisiae growth inhibition, permissive medium, pilot counter-assay, permissive growth control for S. cerevisiae lifespan shortening project (AID 705;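 active = growth inhibition above 25% in both replicates, a cutoff set 3 SD above the mean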); details: OD615, 24 h, at 10 µM, stronger effect = higher value
[10] = Restrictive medium S. cerevisiae growth inhibition, OD615, pilot screen of yeast lifespan reduction project, restrictive growth control (AID 706;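 active = growth inhibition above a set limit, 3 SD over mean compound inhibition, in both replicates, cut at about 43% in these data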;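 also: modified DeaD lifespan yeast strain shifted to restrictive glucose medium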); details: OD615, 48 h, at 10 µM, stronger effect = higher value
[11] = viability gain of MRP-1-high H69AR cells under doxorubicin, pilot screen, MRP-1 activator project, CellTiter-Glo, duplicate (AID 807;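 active = viability increase at or above a cutoff of the median across tested compounds plus 3 SD, cut at about 8.5% in these data, passing the limit was not always enough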;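 also: compound pretreatment 18-22 h then 72 h combined with doxorubicin; 0% = doxorubicin alone and 100% = vehicle without doxorubicin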); details: H69AR viability with doxorubicin, CellTiter-Glo luminescence; at 10 µM; stronger effect = higher value
[12] = growth suppression of beta-catenin knockout HCT116, pilot screen, human colon tumor cells (AID 823;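 active = cell viability at or below a set limit in both duplicate runs, the limit being the all-compound median minus 4 SD, cut at about 23% in these data, passing the limit was not always enough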;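 also: 0% = wells killed by 20 µM Hyamine and 100% = untreated DMSO cell wells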); details: CellTiter-Glo, 60 h, at 10 µM, stronger effect = lower value
[13] = growth suppression of PTEN-deleted HCT116, pilot screen, cell-based, HCT116 clonal line, CellTiter-Glo (AID 824;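 active = viability at or below 27.92% in each of two runs, the all-compound median minus 4 SD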;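 also: 0% = 20 µM Hyamine control and 100% = vehicle cell control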); details: 60 h, at 10 µM, stronger effect = lower value
[14] = inhibitors of the yeast RAM network, pilot screen, dse1pr::URA3 reporter, 5-FOA selection (AID 869;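 active = inhibition over a set limit, the all-compound mean plus 3 SD, in both replicate runs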;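 also: 0% = DMSO wells with no growth and 100% = 10 µM 1-NA-PP1 with full growth; RAM network block rescues cells from 5-FOA so hits raise OD615 growth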); details: S. cerevisiae dse1pr::URA3 5-FOA growth, OD615, 2 d; at 10 µM; stronger effect = higher value; strain carries analog-sensitive mutant Cbk1 kinase
[15] = RAM signaling pathway blockade in yeast – S. cerevisiae, Pdr1DBD-CYC8 efflux-inhibited sensitized strain, primary screen (AID 1298;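 active = RAM network inhibition above 8.4% in each of two replicates, 3 SD over the compound average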;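 also: 0% = DMSO untreated cells without growth and 100% = 10 µM 1-NA-PP1 full growth; higher means more yeast growth rescued from 5-FOA killing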); details: S. cerevisiae cbk1-as DSE1-URA3 strain, 5-FOA growth OD615, 2 d; at 50 µM; stronger effect = higher value
[16] = H69AR cells + 2 uM doxorubicin, measured here: viability with 2 uM doxorubicin, stronger effect = lower value
[17] = H69AR cells, compound alone cytotoxicity

Sequence of Receptor tyrosine-protein kinase erbB-2 (Homo sapiens) (P04626 whole entry, looked up): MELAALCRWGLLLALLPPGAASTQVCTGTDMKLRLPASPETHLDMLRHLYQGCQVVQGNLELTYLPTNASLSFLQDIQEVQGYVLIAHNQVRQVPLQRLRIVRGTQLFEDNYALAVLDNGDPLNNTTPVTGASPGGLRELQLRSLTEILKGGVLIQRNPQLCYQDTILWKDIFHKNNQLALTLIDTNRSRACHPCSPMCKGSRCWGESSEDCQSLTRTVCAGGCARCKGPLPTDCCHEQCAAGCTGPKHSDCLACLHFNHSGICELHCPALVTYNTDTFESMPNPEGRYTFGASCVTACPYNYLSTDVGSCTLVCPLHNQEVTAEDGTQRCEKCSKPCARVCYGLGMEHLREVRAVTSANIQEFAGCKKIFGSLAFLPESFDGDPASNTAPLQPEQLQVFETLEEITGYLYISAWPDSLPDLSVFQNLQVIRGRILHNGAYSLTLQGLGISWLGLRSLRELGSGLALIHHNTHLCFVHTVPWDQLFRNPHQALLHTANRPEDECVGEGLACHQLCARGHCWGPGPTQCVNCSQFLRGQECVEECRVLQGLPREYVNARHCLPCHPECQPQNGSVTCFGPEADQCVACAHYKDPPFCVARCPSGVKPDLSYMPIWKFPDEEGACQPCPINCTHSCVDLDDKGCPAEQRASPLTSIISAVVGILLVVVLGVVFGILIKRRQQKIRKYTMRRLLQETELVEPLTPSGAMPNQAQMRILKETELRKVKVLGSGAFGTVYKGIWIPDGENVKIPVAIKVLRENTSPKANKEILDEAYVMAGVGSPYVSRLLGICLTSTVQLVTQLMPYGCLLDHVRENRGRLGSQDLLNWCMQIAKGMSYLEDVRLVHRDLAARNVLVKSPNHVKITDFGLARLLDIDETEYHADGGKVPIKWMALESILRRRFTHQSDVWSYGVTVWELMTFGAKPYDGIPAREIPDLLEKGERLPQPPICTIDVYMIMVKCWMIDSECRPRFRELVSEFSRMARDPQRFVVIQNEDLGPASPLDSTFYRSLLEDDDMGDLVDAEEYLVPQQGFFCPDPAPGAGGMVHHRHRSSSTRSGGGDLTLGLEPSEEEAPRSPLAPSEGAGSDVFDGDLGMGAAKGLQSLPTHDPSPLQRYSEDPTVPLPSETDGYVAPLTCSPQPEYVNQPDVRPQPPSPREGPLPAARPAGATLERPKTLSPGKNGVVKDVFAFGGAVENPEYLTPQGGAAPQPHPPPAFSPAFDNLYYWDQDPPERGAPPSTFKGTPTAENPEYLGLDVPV

Structure (SMILES)	viability [1] [%]	Her2 level [2]	viability [3]	viability [4]	viability [5]	differential viability (reversal) ([6]; H69AR cells + 2 uM doxorubicin)	viability [6, 16] [%]	viability [6, 17] [%]	inhibition [7]	inhibition [8]	growth inhibition [9]	growth inhibition [10]	viability increase [11]	viability [12]	viability [13]	inhibition [14]	RAM network inhibition [15]
Cc1cc(NS(=O)(=O)c2ccc(NC(=O)COc3ccccc3C(C)C)cc2)no1	98	90.5% (inactive)	98% (inactive)	80.9% (inactive)	88.9% (inactive)	1.26% (inactive)	87.6	88.9	-5.2% (inactive)	-3.33% (inactive)	-12% (inactive)	-18.1% (inactive)	-1.38% (inactive)	93.6% (inactive)	83.4% (inactive)	2.17% (inactive)	4.16% (inactive)
COc1nnc(-c2ccc(C)c(S(=O)(=O)NCCO)c2)c2ccccc12	93.5	108% (inactive)	93.5% (inactive)	110% (inactive)	87.9% (inactive)	-2.42% (inactive)	90.3	87.9	-1.04% (inactive)	-6% (inactive)	-0.385% (inactive)	10% (inactive)	-1.67% (inactive)	106% (inactive)	101% (inactive)	-0.06% (inactive)	2.58% (inactive)
O=C(Cn1ncc2c1-c1ccccc1OC2)Nc1ccc(Cl)cn1	91.5	95% (inactive)	91.5% (inactive)	80.1% (inactive)	99.3% (inactive)	7.75% (inactive)	91.5	99.3	-0.26% (inactive)	-5.5% (inactive)	1.63% (inactive)	0.96% (inactive)	-3.35% (inactive)	95.9% (inactive)	95.1% (inactive)	4.09% (inactive)	0.83% (inactive)
CCN1CCN(CCCNC(=O)c2cc3sccc3n2CC)CC1	96.5	120% (inactive)	96.5% (inactive)	99% (inactive)	89.4% (inactive)	-1.6% (inactive)	91	89.4	-0.27% (inactive)	3% (inactive)	-3.32% (inactive)	-3.54% (inactive)	-1.72% (inactive)	96.9% (inactive)	98.6% (inactive)	0.865% (inactive)	1.23% (inactive)
COc1ccc(-c2nc(CSCC(=O)NCc3ccc4c(c3)OCO4)c(C)o2)cc1OC	98	108% (inactive)	98% (inactive)	92.9% (inactive)	84.9% (inactive)	-7.12% (inactive)	92	84.9	-4% (inactive)	1.5% (inactive)	-13.4% (inactive)	-12.2% (inactive)	-3.57% (inactive)	84.7% (inactive)	74.1% (inactive)	0.57% (inactive)	6.3% (inactive)
COC(=O)Cc1cc(=O)[nH]c(Nc2nc3ccccc3o2)n1	104	99.5% (inactive)	104% (inactive)	74.6% (inactive)	78.3% (inactive)	8.41% (inactive)	69.8	78.3	-1.03% (inactive)	-3.33% (inactive)	3.62% (inactive)	1.2% (inactive)	-2.4% (inactive)	102% (inactive)	97.9% (inactive)	1.03% (inactive)	5.31% (inactive)
COC(=O)c1ccc(NC(=O)CN2CCCC2)cc1	107	97.5% (inactive)	107% (inactive)	104% (inactive)	99.9% (inactive)	0.64% (inactive)	99.2	99.9	-2% (inactive)	-1.13% (inactive)	-4.15% (inactive)	-3.12% (inactive)	-0.69% (inactive)	98% (inactive)	102% (inactive)	0.115% (inactive)	0.47% (inactive)
C=CCOC(=O)COc1ccc2c(C)c(C)c(=O)oc2c1C	106	92.5% (inactive)	106% (inactive)	97.9% (inactive)	125% (inactive)	19.5% (inactive)	106	125	-0.81% (inactive)	-3.49% (inactive)	-18.3% (inactive)	-15.6% (inactive)	2.23% (inactive)	101% (inactive)	95.9% (inactive)	1% (inactive)	2.98% (inactive)
O=C(c1ccc(Br)o1)N(Cc1ccccc1)c1ccccn1	93.5	102% (inactive)	93.5% (inactive)	99.6% (inactive)	92.9% (inactive)	2.17% (inactive)	90.7	92.9	1.49% (inactive)	-0.98% (inactive)	-3.17% (inactive)	-6.46% (inactive)	-6.28% (inactive)	94.9% (inactive)	84% (inactive)	1.94% (inactive)	12% (inactive)
